D3 ag: D3 dopamine receptor (human) agonism; P35462; D3R DiscoveRx beta-arrestin cells, luminescence, 90 min; max activation, %; 0.58% of 410,000 active; in the data active = max activation above about 30%; note: 0% is about no effect
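Agonist mode: compounds and dopamine controls were applied to plated cells for 90 min at 37 degrees C after an overnight attachment at 1500 cells/well. Luminescent read-out followed 30 - 60 minutes at room temperature with DiscoveRx detection reagent.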
D3 antag: blocks the human D3 dopamine receptor | D3R cells, DiscoveRx beta-arrestin luminescence, antagonist mode; stronger effect = lower value | P35462 | max response, negative = inhibition, % | 2.5% of 360,000 active; in the data active = max response below about -50%; inconclusive = no clear call, values can overlap the other calls; note: % is set by controls: 0 for no effect and ±100 for the full control effect
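Cells expressing the human receptor were seeded at 1500 cells/well, incubated overnight at 37 degrees C in 5% CO2, then exposed to library compounds with dopamine controls for 90 minutes at 37 degrees C before luminescent detection.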
GLP1R ag: activates the human GLP-1 receptor; 0.007% of 380,000 active; P43220; HEK293 GLP-1R CRE-luciferase, luminescence, 4-6 h; cells express a hypersensitive GLP-1R form; Potency, µM (highest dose often 45.6 µM), without a hit: at the top dose activation, hits mostly activators; note: potency is the fitted concentration of half-maximal effect; % of control where 0% means no effect
Target sequence (P43220 whole entry, looked up): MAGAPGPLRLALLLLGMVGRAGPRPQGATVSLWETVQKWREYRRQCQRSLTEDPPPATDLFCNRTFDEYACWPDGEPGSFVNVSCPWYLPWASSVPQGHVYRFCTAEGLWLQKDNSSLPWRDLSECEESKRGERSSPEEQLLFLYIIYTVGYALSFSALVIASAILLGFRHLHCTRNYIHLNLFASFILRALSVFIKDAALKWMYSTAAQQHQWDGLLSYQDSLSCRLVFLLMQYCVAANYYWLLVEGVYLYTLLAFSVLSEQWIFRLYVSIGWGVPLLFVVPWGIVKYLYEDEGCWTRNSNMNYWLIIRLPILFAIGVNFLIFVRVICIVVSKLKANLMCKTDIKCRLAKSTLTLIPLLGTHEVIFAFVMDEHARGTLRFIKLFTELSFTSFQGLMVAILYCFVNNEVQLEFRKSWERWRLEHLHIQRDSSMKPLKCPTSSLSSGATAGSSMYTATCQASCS
GLP-1R inv ag: GLP-1 receptor (human) inverse agonism; P43220; AID 624417; 1.6% of 410,000 active; Potency, µM (highest dose often 38.3 µM), without a hit: top-dose activity change, negative = inhibition, most hits filed as inhibitors; HEK293 GLP-1R CRE-luciferase, luminescence, 24 h; GLP-1R form is constitutively active; note: potency is the fitted concentration of half-maximal effect; % is set by controls: 0 for no effect and ±100 for the full control effect; nearly all actives have a fitted effect of over 55% in size
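Seeding at 200 cells/uL, 12 h culture, 24 hr compound treatment, then luciferase reagent and a luminescence read; cells are HEK293 stably expressing a constitutively active GLP-1R plus cAMP-responsive luciferase.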
An asterisk follows results filed as active; ? = inconclusive; nt = no result shown; [ ] = dose if it differs, or a comment. Compounds with a hit are over-represented: about 4.3% of the library has one in this group of screens. Unless noted, calls come from the whole dose curve; as a rule, active = well fitted curve in the direction sought with a large enough effect; inconclusive = small, poorly fitted or top-dose-only effect, or another doubt; inactive = no such curve, though single readings can be large; an effect the other way counts as inactive or inconclusive.

SMILES	D3 ag	D3 antag	GLP1R ag	GLP-1R inv ag
Cc1ccc(C2c3cccn3CCN2S(=O)(=O)c2ccc([N+](=O)[O-])cc2)cc1 (centres undefined)	5	nt	nt	?
Cc1cccc(Cn2c(=O)n(-c3ccc(Cl)c(Cl)c3)c(=O)c3c(C)c(C)sc32)c1	-5	nt	nt	-9%
O=C1CCCc2nc(N3CCCCC3)sc21	8	-59*	17%	3%
Cn1nnnc1Sc1ncnc2scc(-c3ccc(F)cc3)c12	5	-57*	-13%	?
Cn1nnnc1SCC(=O)NNC(=O)c1ccc(F)cc1	-3	-57*	-7%	1%
COC(=O)c1ccc(Cn2c(SCC(=O)Nc3ccc(F)cc3)nc3ccccc32)cc1	4	nt	nt	7%
O=[N+]([O-])c1ccc(NNC(=S)Nc2ccccc2)cc1	-2	-93*	-11%	?
COCCCNC(=O)c1ccc(-n2c(-c3ccccc3)cc3c2CCC(C)C3)cc1 (centres undefined)	-12	nt	nt	10µM*
COc1cnc(-c2ccccn2)nc1N(C)c1ccccc1	-22	-68*	10%	?
Cc1c(OCC(=O)NCC(O)c2ccccc2)ccc2c(-c3ccccc3)cc(=O)oc12 (centres undefined)	33*	35	5%	-15%
CC(C)c1ccccc1-n1c(SCC(=O)N2CCc3ccccc3C2)nc2ccccc2c1=O	5	7	14%	10µM*
CCOc1ccc(C2CC(=O)c3c([nH]c(C(=O)OCC4CCCCC4)c3C)C2)cc1 (centres undefined)	-8	nt	nt	-5%
CCOC(=O)COc1ccc2c(C)c(CCN(CC)CC)c(=O)oc2c1	6	nt	-4%	nt
Cc1cc(C)cc(-n2ncc3c2CCCC3NC(=O)c2ccccc2N2CCOCC2)c1 (centres undefined)	-8	-8	14%	?
CCC(=O)C(Cc1ccccc1)(Cc1ccccc1)CC(C)N(C)C (centres undefined)	nt	nt	6%[96 µM]	nt
CCOc1ccc(NC(=O)Nc2c[nH]c(=O)[nH]c2=O)cc1	4	nt	1%	-6%
COc1ccc(CN2CCc3ccccc3C2)c(OC)c1OC	-30	-75*	-4%	4%
COc1ccnc(CSC(N)=Nc2cccc(C(F)(F)F)c2)c1	-23	-51*	12%	11µM*
CCCNc1nc(C)cc(-c2cc(-c3ccccc3)on2)n1	-5	15	21%	29%
COc1cc2nc(NC(=O)c3ccc(S(=O)(=O)N4CCCC4)cc3)sc2cc1OC	-16	nt	0%	4%
COc1ccc(C(=O)NCC(c2ccco2)N2CCc3ccccc3C2)c(OC)c1 (centres undefined)	-4	-19	3%	?
COc1ccc(C(=O)NNC(=S)NC(=O)c2ccco2)cc1	2	-58*	1%	-11%
O=C(NC(c1ccc(Cl)cc1)c1cnccn1)C1CCN(Cc2ccc(Oc3ccccc3)cc2)CC1 (centres undefined)	-12	?	-6%	?
COc1ccc(NC(=O)N2CCc3c(sc4c3CCCC4)C2c2ccc(F)cc2)cc1 (centres undefined)	-17	nt	nt	2.8µM*
CCn1cc(C(=O)NCc2ccc3c(c2)OCO3)c(=O)c2cc(F)c(N3CCN(C)CC3)cc21	-26	-70*	8%	8%
SMILES	D3 ag	D3 antag	GLP1R ag	GLP-1R inv ag
O=C(C1CCC(Cn2c(=O)c3sccc3n(Cc3ccc(F)cc3)c2=O)CC1)N1CCOCC1 (centres undefined)	9	nt	nt	-6%
CCN(CC)CCNC(=O)c1cc(Cl)c(N)cc1OC	-90	-117*	-3%	2%
O=C(c1ccco1)N1CCN(C(c2ccc(F)cc2)c2nnnn2Cc2cccs2)CC1 (centres undefined)	2	?	1%	?
O=C(NCc1ccccc1)c1nn(-c2ccccc2)nc1CO	8	nt	nt	7%
COc1cccc(Oc2cc(NN3CCCCC3)c([N+](=O)[O-])cc2[N+](=O)[O-])c1OC	-15	-65*	10%	8%
CCCCn1c(C23CC4CC(CC(C4)C2)C3)n[nH]c1=S	-3	-11	-11%	7.1µM*
O=C(c1cc(=O)c2ccccc2o1)N1CCCc2ccccc21	-3	8	0%	-31%
CC(=Nc1ccc(C)cc1)c1sc2ccccc2c1O	-11	?	-7%	13µM*
Cc1ccc(S(=O)(=O)/N=C2/NC(=O)/C(=C/c3ccc(Br)o3)S2)cc1	-1	13	4%	28%
CC1=Nc2nc(N3CCCCCC3)c(C#N)c3c4c(nc(c23)N1)N(c1ccc2ccccc2c1)C(=O)C4	1	-2	-6%	0.5µM*
CC(C)(C)OC(=O)CNC(=O)c1nc[nH]c1C(=O)NCc1ccccc1	6	2	11%	17%
O=C(NCc1ccccc1)c1ccc2c(c1)N(Cc1ccc(F)cc1)CCS2	-16	nt	nt	5.6µM*
CC(C)Oc1ccc(CNC(=O)C2CCN(C(=O)N3CCOc4ccc(Cl)cc43)CC2)cc1	4	nt	nt	?
CCOC(=O)c1c(C)[nH]c(C)c1S(=O)(=O)N1CCC(C(=O)Nc2cc(Cl)ccc2OC)CC1	3	nt	nt	-17%
CCCCC(O)(c1ccc(F)cc1)C(CN1CCOCC1)c1ccc(Cl)cc1 (centres undefined)	6	26	-1%	2.8µM*
O=[N+]([O-])c1cc(Cl)ccc1Sc1cccc2cccnc12	1	-22	5%	1%
Cc1ccc(N2CC(NC(=O)c3ccco3)CC2=O)cc1C (centres undefined)	6	nt	nt	9%
N#C/C(=C\C1=C(N2CCOCC2)C(=C/c2cccc([N+](=O)[O-])c2)/CC1)C(=O)Nc1ccccc1F	11	?	1%	3%
CCN(CC)CCNC(=O)c1nn(C)c2c1CS(=O)(=O)c1ccccc1-2	-15	nt	nt	6%
CCCCCC(=O)Nc1cccc(C2=NOC3(C2)C[C@@H](C(N)=O)N(C(=O)Cc2ccc([N+](=O)[O-])cc2)C3)c1 (some centres undefined)	2	-56*	3%	0%
Cc1ccc(C)c(NC(=S)NC(NC(=O)OCc2ccccc2)C(Cl)(Cl)Cl)c1 (centres undefined)	-3	?	-11%	?
CC(C)(C)n1nnnc1C(c1cccs1)N(Cc1cccnc1)Cc1ccccc1Cl (centres undefined)	-8	-58*	-5%	?
COc1cc2[nH]c(C(=O)NCCc3ccccc3)cc2c(OC)c1OC	-15	-61*	8%	-21%
CCOC(=O)N1CCC(NC(=O)c2ccc3c(c2)N(Cc2ccccc2)CCS3)CC1	2	-12	7%	?
CCCCC(CC)COC(=O)CC(C(=O)OCC(CC)CCCC)S(=O)(=O)O (centres undefined)	-6	nt	-2%	nt

Bioassay records deposited in PubChem by National Center for Advancing Translational Sciences (NCATS).
